This is an account of results in PubChem BioAssay (NCI).

What all share (assay): NCI-60 one-dose screen, 48 h (100 = growth as untreated, 0 = no growth, -100 = all killed)
Settings in all cases: 10 µM unless noted

In experiment [1] the test system is NCI-H23 lung.
The subject of experiment [2] is NCI-H226 lung.
In experiment [3] the test system is NCI-H322M lung.
Experiment [4] relates to HOP-62 NSCLC.
Experiment [5] concerns NCI-H460 lung.
The subject of experiment [6] is HOP-92 NSCLC.
Experiment [7] relates to NCI-H522 lung.
Experiment [8] concerns A549/ATCC NSCLC.
Experiment [9] has as its system 786-0 renal.
Experiment [10] has as its system COLO 205 colon.
Experiment [11] deals with DU-145 prostate.
Experiment [12] relates to K-562 leukemia.
Experiment [13] has as its system MALME-3M melanoma.
In experiment [14] the test system is MDA-MB-231 breast.
For experiment [15], the system named is SF-268 CNS.
In experiment [16] the test system is SF-295 CNS.
The test system of experiment [17] is SF-539 CNS.
The test system of experiment [18] is UACC-257 melanoma.
The test system of experiment [19] is M14 melanoma.

Structures are written as SMILES. This is part of a sample that, as a whole, favours compounds with a hit. Of some 83,000 tested, about 20% had one in any assay.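 In brief: 96-well plates, 48 h treatment, single concentration, percent growth endpoint.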 A number with no mark means an inactive call. Active and inactive are the calls of the source. How the source made its calls: active means growth percent below 10; inactive means the rest.

As to `CN1CCN(c2cc(F)c(NC3=C(Cl)C(=O)c4ncccc4C3=O)c(F)c2)CC1`, the growth was -61.2% (active) in experiment [1]; 85.3% in [2]; 102% in experiment [3]; 83.3% in [4]; 9.91% (active) in [5]; -79.9% (active) in experiment [6]. In addition, the growth is -59.7% (active) in experiment [7]; 74.6% in [8]; -72% (active) in [9]; 34% in [10]; -67.6% (active) in experiment [11]; -0.834% (active) in experiment [12]. Further, the growth is -96.1% (active) in experiment [13]; -32% (active) in experiment [14]; 48.7% in experiment [15]; 78.8% in experiment [16]; -25.1% (active) in experiment [17]; -62.2% (active) in experiment [18]. For the same compound, the growth in experiment [19] is -40.5% (active).
For the compound `O=C1Nc2c(ccc(Cl)c2Cl)/C1=C/c1ccc(O)cc1`, the growth in experiment [1] was 86.7%; in [2], 90.1%; in experiment [3], 107%; in experiment [4] it was 86.1%; in experiment [5] it was 94.1%; in experiment [6], 65.7%. Moreover, the growth is 64.1% in [7]; 35.7% in experiment [8]; 92.3% in experiment [9]; 98.6% in experiment [10]; 119% in experiment [11]; 91.9% in experiment [12]. Besides, the growth in experiment [13] was 108%; in experiment [14], 88.7%; in experiment [15], 89.1%; in [16] it was 87.6%; in experiment [17] it was 98.3%; in experiment [18], 102%. In addition, the growth in [19] was 100%.
Take `COc1ccncc1C#Cc1cncc(C(=O)Nc2ccc(CN3CCN(C)CC3)c(C(F)(F)F)c2)c1`: the growth in experiment [1] is 28%; in experiment [2], 3.6% (active); in experiment [3], 37.3%; in experiment [4] it was 38.9%; in experiment [5], 8.17% (active); in [6], -2.19% (active). Besides, the growth was 30.9% in [7]; 36.9% in experiment [8]; 46.9% in experiment [9]; 4.09% (active) in experiment [10]; 35.4% in experiment [11]; 5.84% (active) in experiment [12]. For the same compound, the growth in [13] is -28% (active); in [14], 9.91% (active); in experiment [15] it was 39.8%; in experiment [16] it was 49.7%; in experiment [17] it was 1.56% (active); in [18], 46.5%. Moreover, the growth in experiment [19] is -3.19% (active).
Turning to `CCOC(=O)c1cnc2c(cnn2CC)c1NN=C(C)C`, the growth in experiment [1] was 96.5%; in [2], 86.6%; in experiment [3], 94.6%; in experiment [4], 76.6%; in experiment [5], 106%; in [6], 73.9%. Moreover, the growth is 74.4% in experiment [7]; 96.2% in [8]; 86.5% in experiment [9]; 113% in experiment [10]; 100% in experiment [11]; 62.9% in experiment [12]. Moreover, the growth in [13] was 99.7%; in experiment [14], 91.6%; in experiment [15] it was 92.4%; in experiment [16] it was 96.1%; in [17] it was 94.8%; in experiment [18] it was 113%. Besides, in experiment [19], the growth is 106%.
Turning to `COc1ccc(-c2cnnc3c(-c4cccc(C(F)(F)F)c4)cnn23)cc1`, the growth is 70.4% in experiment [1]; 60.9% in experiment [2]; 45.7% in [3]; 3.24% (active) in experiment [4]; 36% in experiment [5]; 52.7% in [6]. Moreover, the growth was 27.5% in [7]; 63.5% in [8]; 7.61% (active) in [9]; 135% in experiment [10]; 57.8% in experiment [11]; 86.3% in experiment [12]. For the same compound, the growth in experiment [13] is 24.1%; in experiment [14], 72.9%; in experiment [15], 30.1%; in experiment [16] it was -5.8% (active); in experiment [17] it was 15.9%; in [18] it was 44%. In addition, in experiment [19], the growth was 78.7%.
As to `CCn1cc(C2NC(=O)c3ccccc3N2)c2cccc(C)c21` (configuration not stated), the growth in experiment [1] was 30.1%; in experiment [2], 57.2%; in [3] it was 36.7%; in experiment [4], 31.6%; in experiment [5], 1.6% (active); in experiment [6], 80.5%. Moreover, the growth in experiment [7] is -39.8% (active); in experiment [8] it was 18.4%; in experiment [9], 39.4%; in [10], -17.3% (active); in [11], 12.2%; in experiment [12], 3.49% (active). For the same compound, the growth was 48% in [13]; 15.3% in experiment [14]; 43.2% in experiment [15]; 3.52% (active) in [16]; -49.7% (active) in experiment [17]; 66.7% in [18]. Further, the growth in experiment [19] was 8.05% (active).
`O=S(=O)(c1cccc(NC2=Nc3cccc4cccc2c34)c1)N1CCCC1`: the growth is 60.8% in experiment [1]; 62.3% in [2]; 80.1% in [3]; 91.5% in experiment [4]; 50.7% in experiment [5]; -3.41% (active) in experiment [6]. Also, the growth in experiment [7] was 75.3%; in [8], 66.3%; in experiment [9], 82.9%; in experiment [10], 95.6%; in experiment [11], 90.4%; in [12], 19.3%. In addition, the growth in experiment [13] was 64.1%; in [14] it was 77.1%; in experiment [15], 79.1%; in [16], 59%; in [17] it was 74.9%; in experiment [18] it was 64.9%. Moreover, in [19], the growth is 69.5%.
Take `CS(=O)(=O)c1ccc(-c2cc3c(oc2=O)-c2ccccc2OC3O)cc1` (configuration not stated): the growth in experiment [1] is 90.3%; in [2], 74.7%; in [3], 107%; in [4], 94.9%; in experiment [5], 91.7%; in [6], 38.1%. The growth is 92.7% in experiment [7]; 104% in experiment [8]; 88.7% in [9]; 114% in experiment [10]; 87.1% in experiment [11]; 81% in experiment [12]. The growth was 101% in [13]; 98.7% in [14]; 96.6% in experiment [15]; 75.7% in [16]; 90.2% in experiment [17]; -3.93% (active) in [18]. Also, the growth in [19] was 101%.
`COc1ccc(C(=O)c2cc3c(N)c(C(=O)Nc4cccc(Cl)c4)sc3nc2C)cc1`: the growth in experiment [1] is 35.1%; in experiment [2], 61.9%; in experiment [3] it was 57.2%; in experiment [4], 44.9%; in experiment [5], 13.1%; in [6], 86.9%. Further, the growth is -4.67% (active) in [7]; 32.3% in experiment [8]; 51.6% in experiment [9]; -1.48% (active) in [10]; 18% in [11]; 6.91% (active) in [12]. The growth in experiment [13] is 51.2%; in [14], 28.4%; in experiment [15], 44.7%; in experiment [16] it was 31.3%; in [17], -15.5% (active); in experiment [18], 71.4%. Moreover, in experiment [19], the growth was 17.9%.
`O=C(CNCCO)Nc1ccc2ncnc(Nc3ccc(OCc4cccc(F)c4)c(Cl)c3)c2c1`: the growth in [1] was 98.9%; in [2], 93.8%; in [3] it was 33.4%; in [4], 87%; in experiment [5], 88.7%; in experiment [6], 55.8%. Moreover, the growth in experiment [7] is 46.3%; in experiment [8], 71.6%; in experiment [9], 69.6%; in experiment [10], 96%; in [11], 61.6%; in [12], 27.8%. The growth in experiment [13] was 98.2%; in [14], 87.7%; in experiment [15] it was 78.1%; in experiment [16], 95%; in experiment [17], 87.8%; in experiment [18], 101%. The growth in experiment [19] is 93.4%.
Take `COc1cc(Nc2cc(O)c3c(=O)cc(-c4ccccc4)oc3c2)cc(OC)c1`: the growth in experiment [1] is 35.9%; in experiment [2], 67.7%; in [3], 44.1%; in experiment [4], 35.5%; in experiment [5], 7.62% (active); in experiment [6] it was 79.5%. In addition, the growth in experiment [7] is -35.3% (active); in experiment [8], 25.9%; in [9] it was 45.4%; in experiment [10] it was 48.4%; in experiment [11], 20%; in experiment [12], 13.1%. The growth was 73.6% in experiment [13]; 15.9% in [14]; 48.2% in experiment [15]; 33.5% in experiment [16]; -35.2% (active) in [17]; 77.9% in experiment [18]. Besides, the growth in [19] is 28.4%.
As to `O=C(NCCN1CCOCC1)OCc1nc2nc(Cl)nc(N3CCOCC3)c2[nH]1`, the growth in experiment [1] was 26.3%; in experiment [2], 62.6%; in [3], 42.4%; in experiment [4], 32.5%; in [5], 9.27% (active); in experiment [6], 54.3%. The growth in experiment [7] was -29.8% (active); in [8], 68.2%; in [9] it was 58.1%; in experiment [10], 110%; in [11] it was 8.23% (active); in experiment [12] it was 6.62% (active). Further, the growth was 50% in [13]; 22.9% in experiment [14]; 27% in [15]; 94.6% in experiment [16]; -15.8% (active) in experiment [17]; 69.2% in experiment [18]. Further, the growth in experiment [19] was 9.49% (active).
Regarding `COc1ccc(NC(=O)c2sc3nc(C)c(C(O)c4ccc(OC)cc4)cc3c2N)cc1` (configuration not stated), the growth in experiment [1] was 36.2%; in experiment [2], 63.5%; in [3] it was 51.3%; in experiment [4], 31.8%; in [5], 9.03% (active); in experiment [6], 57.6%. Besides, the growth in [7] is 5.14% (active); in experiment [8], 23%; in experiment [9], 53.3%; in experiment [10], -6.28% (active); in experiment [11], 25.6%; in experiment [12], 9.99% (active). Further, the growth in experiment [13] was 63.7%; in [14] it was 22.1%; in [15], 42%; in [16], -1.07% (active); in experiment [17], -11.4% (active); in experiment [18] it was 60.4%. The growth in [19] is 24.7%.
